According to ChEMBL document CHEMBL2218924, “A broad activity screen in support of a chemogenomic map for kinase signalling research and drug discovery” (Biochem J, 2013):

Tests used:
[1] = target: Tyrosine-protein kinase SYK (Homo sapiens) (UniProt P43405); settings: at 10 µM
[2] = target: T1, Mitogen-activated protein kinase kinase kinase 7 (Homo sapiens) (UniProt O43318); settings: at 1 µM
T1 sequence (whole entry): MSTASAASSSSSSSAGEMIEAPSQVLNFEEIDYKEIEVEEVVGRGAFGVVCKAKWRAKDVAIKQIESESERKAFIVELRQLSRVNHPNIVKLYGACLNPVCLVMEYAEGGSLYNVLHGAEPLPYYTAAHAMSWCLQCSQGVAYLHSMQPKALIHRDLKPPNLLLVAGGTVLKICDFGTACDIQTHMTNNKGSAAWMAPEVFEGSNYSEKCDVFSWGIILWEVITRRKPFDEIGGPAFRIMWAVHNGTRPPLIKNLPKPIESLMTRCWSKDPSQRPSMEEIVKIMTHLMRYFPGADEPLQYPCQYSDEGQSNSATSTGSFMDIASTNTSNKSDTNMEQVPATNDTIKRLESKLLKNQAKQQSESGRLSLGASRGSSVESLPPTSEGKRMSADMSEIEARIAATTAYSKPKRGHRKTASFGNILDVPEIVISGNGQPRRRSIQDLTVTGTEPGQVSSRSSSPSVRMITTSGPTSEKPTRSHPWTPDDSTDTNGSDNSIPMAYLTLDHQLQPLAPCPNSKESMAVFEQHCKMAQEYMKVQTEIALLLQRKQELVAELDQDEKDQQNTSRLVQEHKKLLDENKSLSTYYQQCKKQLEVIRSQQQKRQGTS

[3] = target: T1, Mitogen-activated protein kinase kinase kinase 7 (Homo sapiens); settings: at 10 µM
[4] = target: T2, Serine/threonine-protein kinase TAO1 (Homo sapiens) (UniProt Q7L7X3); settings: at 1 µM
T2 sequence (whole entry): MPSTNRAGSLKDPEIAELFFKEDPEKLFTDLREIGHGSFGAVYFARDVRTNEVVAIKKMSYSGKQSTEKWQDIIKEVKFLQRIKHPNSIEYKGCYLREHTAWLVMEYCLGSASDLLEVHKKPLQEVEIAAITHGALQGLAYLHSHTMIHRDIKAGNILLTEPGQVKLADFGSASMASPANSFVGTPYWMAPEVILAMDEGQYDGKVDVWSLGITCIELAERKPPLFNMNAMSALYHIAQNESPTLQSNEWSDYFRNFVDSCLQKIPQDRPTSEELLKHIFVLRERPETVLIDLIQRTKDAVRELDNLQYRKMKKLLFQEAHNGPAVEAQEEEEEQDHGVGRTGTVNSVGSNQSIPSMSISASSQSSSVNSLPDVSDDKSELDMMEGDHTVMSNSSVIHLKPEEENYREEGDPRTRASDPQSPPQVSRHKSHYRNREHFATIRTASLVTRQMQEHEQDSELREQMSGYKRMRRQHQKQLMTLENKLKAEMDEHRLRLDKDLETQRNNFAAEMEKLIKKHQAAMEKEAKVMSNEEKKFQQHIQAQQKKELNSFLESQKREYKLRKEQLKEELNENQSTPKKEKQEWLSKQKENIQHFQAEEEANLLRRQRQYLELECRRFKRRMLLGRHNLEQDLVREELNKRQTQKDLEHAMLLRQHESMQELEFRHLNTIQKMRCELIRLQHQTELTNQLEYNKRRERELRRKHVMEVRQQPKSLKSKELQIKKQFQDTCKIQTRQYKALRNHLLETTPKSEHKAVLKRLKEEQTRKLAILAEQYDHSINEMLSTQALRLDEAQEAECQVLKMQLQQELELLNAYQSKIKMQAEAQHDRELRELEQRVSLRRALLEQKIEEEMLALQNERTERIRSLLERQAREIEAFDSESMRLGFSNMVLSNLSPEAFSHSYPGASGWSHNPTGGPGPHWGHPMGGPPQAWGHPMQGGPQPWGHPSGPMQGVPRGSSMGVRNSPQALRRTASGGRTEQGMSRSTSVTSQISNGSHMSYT

[5] = target: T2, Serine/threonine-protein kinase TAO1 (Homo sapiens); settings: at 10 µM
[6] = target: T3, Serine/threonine-protein kinase TAO2 (Homo sapiens) (UniProt Q9UL54); settings: at 1 µM
T3 sequence (whole entry): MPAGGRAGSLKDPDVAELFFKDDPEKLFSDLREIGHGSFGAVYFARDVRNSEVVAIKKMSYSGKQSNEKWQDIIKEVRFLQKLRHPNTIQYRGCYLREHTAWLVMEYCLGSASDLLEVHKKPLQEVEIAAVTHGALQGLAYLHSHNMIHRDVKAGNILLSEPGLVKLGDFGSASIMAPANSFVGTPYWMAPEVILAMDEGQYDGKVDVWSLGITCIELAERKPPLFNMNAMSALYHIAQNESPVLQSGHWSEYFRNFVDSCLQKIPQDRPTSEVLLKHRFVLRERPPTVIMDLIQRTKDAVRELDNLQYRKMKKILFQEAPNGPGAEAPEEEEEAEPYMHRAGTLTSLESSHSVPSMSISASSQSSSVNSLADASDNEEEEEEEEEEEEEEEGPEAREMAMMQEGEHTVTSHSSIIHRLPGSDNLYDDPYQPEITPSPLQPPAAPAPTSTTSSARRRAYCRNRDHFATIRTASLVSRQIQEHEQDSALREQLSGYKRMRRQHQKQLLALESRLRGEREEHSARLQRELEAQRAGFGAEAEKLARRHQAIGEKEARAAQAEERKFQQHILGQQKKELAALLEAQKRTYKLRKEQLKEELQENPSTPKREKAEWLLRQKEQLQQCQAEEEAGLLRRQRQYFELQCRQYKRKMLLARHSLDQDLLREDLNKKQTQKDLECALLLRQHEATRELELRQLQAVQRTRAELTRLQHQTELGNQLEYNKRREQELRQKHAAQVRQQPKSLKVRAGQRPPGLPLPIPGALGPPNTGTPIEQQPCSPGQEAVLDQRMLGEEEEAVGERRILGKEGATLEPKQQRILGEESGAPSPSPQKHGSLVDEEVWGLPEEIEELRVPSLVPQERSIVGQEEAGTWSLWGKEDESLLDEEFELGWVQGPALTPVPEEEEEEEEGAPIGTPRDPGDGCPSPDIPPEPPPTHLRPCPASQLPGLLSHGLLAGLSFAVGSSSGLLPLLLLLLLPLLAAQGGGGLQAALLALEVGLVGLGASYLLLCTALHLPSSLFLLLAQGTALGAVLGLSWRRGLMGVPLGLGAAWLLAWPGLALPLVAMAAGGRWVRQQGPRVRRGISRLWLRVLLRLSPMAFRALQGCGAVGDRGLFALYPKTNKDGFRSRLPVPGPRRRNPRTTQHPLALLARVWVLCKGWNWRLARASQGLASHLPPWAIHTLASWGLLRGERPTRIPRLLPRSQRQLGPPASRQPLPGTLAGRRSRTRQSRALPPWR

[7] = target: T3, Serine/threonine-protein kinase TAO2 (Homo sapiens); settings: at 10 µM
[8] = target: T4, Serine/threonine-protein kinase TAO3 (Homo sapiens) (UniProt Q9H2K8); settings: at 1 µM
T4 sequence (whole entry): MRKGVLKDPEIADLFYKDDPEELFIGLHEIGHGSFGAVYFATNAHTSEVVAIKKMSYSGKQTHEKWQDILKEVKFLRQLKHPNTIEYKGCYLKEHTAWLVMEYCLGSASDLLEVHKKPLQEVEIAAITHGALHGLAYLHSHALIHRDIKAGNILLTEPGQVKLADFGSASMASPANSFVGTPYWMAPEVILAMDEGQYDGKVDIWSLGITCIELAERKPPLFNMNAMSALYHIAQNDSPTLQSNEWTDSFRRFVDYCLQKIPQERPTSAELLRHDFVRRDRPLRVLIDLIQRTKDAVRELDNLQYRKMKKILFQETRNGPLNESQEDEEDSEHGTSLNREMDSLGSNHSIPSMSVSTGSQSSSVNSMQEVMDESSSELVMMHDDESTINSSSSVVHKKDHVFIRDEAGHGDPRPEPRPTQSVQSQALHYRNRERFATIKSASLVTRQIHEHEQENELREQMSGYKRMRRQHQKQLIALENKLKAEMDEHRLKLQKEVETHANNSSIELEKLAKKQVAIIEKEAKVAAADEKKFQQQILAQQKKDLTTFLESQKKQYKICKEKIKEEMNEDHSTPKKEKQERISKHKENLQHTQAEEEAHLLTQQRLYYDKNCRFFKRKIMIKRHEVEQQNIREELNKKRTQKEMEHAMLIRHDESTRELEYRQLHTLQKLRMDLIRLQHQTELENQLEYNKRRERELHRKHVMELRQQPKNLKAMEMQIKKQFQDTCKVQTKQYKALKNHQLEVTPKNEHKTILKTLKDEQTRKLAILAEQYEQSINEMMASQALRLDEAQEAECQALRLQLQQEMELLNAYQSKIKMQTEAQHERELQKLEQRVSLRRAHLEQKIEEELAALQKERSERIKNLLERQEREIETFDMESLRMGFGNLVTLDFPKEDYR

[9] = target: T4, Serine/threonine-protein kinase TAO3 (Homo sapiens); settings: at 10 µM
[10] = target: T5, Serine/threonine-protein kinase TBK1 (Homo sapiens) (UniProt Q9UHD2); settings: at 1 µM
T5 sequence (whole entry): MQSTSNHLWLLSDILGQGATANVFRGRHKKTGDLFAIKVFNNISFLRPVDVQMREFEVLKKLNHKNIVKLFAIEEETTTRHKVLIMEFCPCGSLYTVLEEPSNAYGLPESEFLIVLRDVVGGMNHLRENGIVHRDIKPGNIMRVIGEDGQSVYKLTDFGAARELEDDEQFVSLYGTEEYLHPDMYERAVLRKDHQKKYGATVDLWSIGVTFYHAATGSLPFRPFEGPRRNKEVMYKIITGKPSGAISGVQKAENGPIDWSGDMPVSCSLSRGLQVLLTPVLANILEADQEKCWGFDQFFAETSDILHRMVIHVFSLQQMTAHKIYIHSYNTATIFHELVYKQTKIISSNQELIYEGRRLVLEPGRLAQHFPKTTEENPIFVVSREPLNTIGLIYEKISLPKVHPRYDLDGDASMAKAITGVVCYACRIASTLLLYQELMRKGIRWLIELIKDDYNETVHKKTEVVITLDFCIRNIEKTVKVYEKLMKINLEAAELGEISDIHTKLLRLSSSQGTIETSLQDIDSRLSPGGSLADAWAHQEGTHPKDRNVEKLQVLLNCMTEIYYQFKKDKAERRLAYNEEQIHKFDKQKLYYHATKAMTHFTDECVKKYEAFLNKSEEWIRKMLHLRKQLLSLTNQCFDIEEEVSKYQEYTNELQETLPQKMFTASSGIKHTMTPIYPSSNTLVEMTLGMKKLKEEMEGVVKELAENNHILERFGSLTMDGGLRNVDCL

O=Nc1c(-c2c(O)[nH]c3ccccc23)[nH]c2ccccc12
residual activity [1]: 60% | residual activity [2]: 64% | residual activity [3]: 71% | residual activity [4]: 83% | residual activity [5]: 39% | residual activity [6]: 75% | residual activity [7]: 26% | residual activity [8]: 85% | residual activity [9]: 28% | residual activity [10]: 9%
